Compounds with a hit are over-represented: about 32% of the library has one in this group of screens.
PostGolgi ctrl: inhibits growth of the yeast control strain | efflux-deficient yeast background strain, growth absorbance A615, 16 h | inhibition, % at 10 µM | 98,000 compounds, 5% hits | AID 738
CYP2C9 inh: blocks human cytochrome P450 2C9. P11712. AID 777. CYP2C9 Supersomes, luciferin-H conversion, luminescence. inhibition, % at 5 µM. 96,000 compounds, 20% hits;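 active means blocking of liver enzyme CYP2C9 beyond about 50% at 5 µM, limit read from the data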
Target sequence (P11712 whole entry, looked up): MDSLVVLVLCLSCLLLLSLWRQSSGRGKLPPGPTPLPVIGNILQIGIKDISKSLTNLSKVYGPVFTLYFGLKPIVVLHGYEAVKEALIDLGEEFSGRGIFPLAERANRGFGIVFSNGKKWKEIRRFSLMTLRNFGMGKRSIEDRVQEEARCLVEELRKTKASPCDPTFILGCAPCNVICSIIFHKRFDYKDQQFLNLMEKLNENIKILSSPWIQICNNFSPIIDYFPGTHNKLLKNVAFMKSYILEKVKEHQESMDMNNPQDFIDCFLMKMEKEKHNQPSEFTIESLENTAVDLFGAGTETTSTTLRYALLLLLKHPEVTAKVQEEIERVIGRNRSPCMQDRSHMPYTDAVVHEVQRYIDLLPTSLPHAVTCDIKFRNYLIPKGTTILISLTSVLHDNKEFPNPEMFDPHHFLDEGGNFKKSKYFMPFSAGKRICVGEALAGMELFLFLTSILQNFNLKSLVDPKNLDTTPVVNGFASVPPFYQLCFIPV
CYP2C19 act: cytochrome P450 2C19 (human) activation; P33261; activation factor at 5 µM; AID 1025; 96,000 tested, under 10 active; recombinant CYP2C19, luciferin-H EGE luminescence; hits give high values; 0 = fully inhibited enzyme, 1 = untreated enzyme;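 active means activation factor of at least 2 at 5 µM in the primary screen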;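 further: 0 = wells with 2.5 mM tranylcypromine and 1 = vehicle-only wells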
CYP2C9 act: increases human cytochrome P450 2C9 activity; P11712; recombinant CYP2C9, luciferin-H conversion, luminescence; hits give high values; factor 1 = untreated enzyme, 0 = blocked; activation factor at 5 µM; 96,000 compounds, 1.4% hits; AID 1024;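 active means activation factor of 2 or more for CYP2C9 at a 5 µM dose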;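 further: 0 = sulfaphenazole-blocked wells and 1 = vehicle-only wells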
PostGolgi yeast: growth inhibition of a yeast mutant, post-Golgi transport screen. 98,000 compounds, 0.9% hits. inhibition, % at 10 µM. post-Golgi transport phenotypic cell assay. AID 739;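 further: yeast cells grown in 1536-well plates; yeast grown about 18 h at 30C before absorbance read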
CYP2C19 inhib: human CYP2C19 inhibition | P33261 | CYP2C19 Supersomes, luciferin-H EGE luminescence, 30 min | inhibition, % at 5 µM | 96,000 compounds, 21% hits;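 active means CYP2C19 inhibition above a set limit at 5 µM in the primary screen, cut at about 50% in these data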;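 further: plate controls were negative control wells for no effect and 2.5 mM tranylcypromine positive control for full effect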
The depositor's hits bear a star; / = not tested or not shown. Unless noted, no stated cut-off is given here; in the data, active means inhibition above about 30%; inactive means the rest.

SMILES	PostGolgi ctrl	CYP2C9 inh	CYP2C19 act	CYP2C9 act	PostGolgi yeast	CYP2C19 inhib
COc1cc(C(N)=O)cc(Br)c1OC	-9.1	29.9	0.7	0.7	-3.8	25.9
COc1ccc(OC)c(N(CC(=O)NCCSc2ccccc2)S(C)(=O)=O)c1	13.0	89.6*	0.1	0.1	-7.3	93.7*
COCCOC(=O)C1=C(C)N=C2SCCC(=O)N2C1c1cccc(Br)c1 (stereo not given)	10.8	46.7	0.7	0.5	4.9	30.0
CCCCc1c(C)nn(-c2nnc3c4ccccc4n(CC)c3n2)c1C	57.8*	10.1	0.9	0.9	3.6	13.8
O=C(CN(Cc1ccccc1)C(=O)c1ccco1)NCc1ccc(F)cc1	1.5	44.1	0.2	0.6	-15.5	83.5*
CCCOC(=O)c1ccc(NC(=O)CCC(=O)OCC)cc1	3.9	59.2*	0.4	0.4	7.5	64.0*
CCOC(=O)c1sc2ncn(C(C)C(=O)OC)c(=O)c2c1C (stereo not given)	7.5	53.6*	0.4	0.5	8.9	57.3*
CC(C)C[C@H](NC(=O)OC(C)(C)C)c1nnc(SCc2ccccc2)o1	0.0	64.8*	0.3	0.4	-3.0	73.9*
CCn1c(/C=C/N(C)c2ccccc2)[n+](CC)c2ccc(Cl)cc21	-0.3	16.5	1	0.8	18.0	1.5
O=C(NC1CCCc2ccccc21)C1CCN(c2nnc(-n3cccc3)s2)CC1 (stereo not given)	2.6	37.9	0.6	0.6	3.0	37.1
CCOC(=O)N1CCC(N2C(=O)c3ccccc3C2Nc2ccc3c(C)cc(=O)oc3c2)CC1 (stereo not given)	6.0	81.1*	0.6	0.2	-2.6	41.2
O=C(Cc1ccc(F)cc1)N(c1ccccc1)C1C=CS(=O)(=O)C1 (stereo not given)	1.5	-5.5	0.8	1.1	1.2	16.2
Cc1ccccc1OCC(=O)N(Cc1cccs1)C1CCS(=O)(=O)C1 (stereo not given)	-1.2	6.8	0.7	0.9	-4.7	33.4
Cc1ccc(S(=O)(=O)N(CC(=O)Nc2cccc([N+](=O)[O-])c2)C2CCCCC2)cc1	35.2*	92.0*	0.8	0.1	-8.4	19.1
CCOC(=O)c1cc(CC)sc1NC(=O)c1cc(OC)c(OC)c(OC)c1	11.2	61.8*	0.9	0.4	2.9	13.7
Cn1nc([N+](=O)[O-])nc1Oc1ccc2ccccc2c1	5.9	4.9	0.9	1	-12.1	5.8
COc1ccc(N(CC(=O)NCc2ccco2)S(C)(=O)=O)cc1OC	10.8	49.5	0.2	0.5	3.5	82.8*
CCOC(=O)Nc1ccc(C)cc1C	-3.3	6.1	0.8	0.9	14.6	21.4
Cc1nc(SCC(=O)c2ccccc2)c(C#N)c(-c2ccco2)c1C(=O)NCc1ccco1	12.7	79.1*	0.5	0.2	-3.9	45.1
COc1ccc(C)cc1NC(=O)C(CCS(C)(=O)=O)NC(C)=O (stereo not given)	27.0	0.5	1	1	-7.5	-3.3
COc1c(F)c(F)c(C(=O)Nc2ccccc2N2CCN(C(=O)C(C)C)CC2)c(F)c1F	-4.6	77.6*	0.4	0.2	7.0	61.3*
O=C(c1ccccc1)c1ncc(C(F)(F)F)cc1Cl	7.4	-9.1	0.4	1.1	7.0	64.7*
CCOC(=O)C1CCN(C(=O)c2ccccc2Oc2ccccc2)CC1	17.6	91.7*	0.2	0.1	-2.2	84.7*
COc1ccc(CC(CC(=O)O)C(=O)Nc2ccccc2)cc1 (stereo not given)	1.1	9.6	0.9	0.9	1.1	11.4
Cc1nnc2n(-c3ccccc3)c(=O)c3c4c(sc3n12)COC(C(C)C)C4 (stereo not given)	15.6	16.4	0.9	0.8	0.9	7.7
SMILES	PostGolgi ctrl	CYP2C9 inh	CYP2C19 act	CYP2C9 act	PostGolgi yeast	CYP2C19 inhib
Cn1cc(S(=O)(=O)Nc2ccc(Br)cc2F)c(=O)n(C)c1=O	3.9	63.4*	0.6	0.4	-4.2	42.5
CCCS(=O)(=O)N1CCCC(C(=O)NC(C)c2ccc3c(c2)OCCO3)C1 (stereo not given)	12.6	-4.7	1.1	1	-5.9	-7.5
Cc1ccc(OCc2nnc(SCC(=O)C(C)(C)C)n2Cc2ccco2)cc1	25.5	73.8*	0.8	0.3	-3.5	19.6
CC(=O)C1=C(C)NC(SCC(=O)c2ccc(C)cc2)=C(C#N)C1c1ccco1 (stereo not given)	17.4	96.0*	0	0	-2.8	99.0*
CC1=C(C(N)=O)C(c2ccco2)C(C(N)=O)=C(C)N1	-5.6	1.1	0.9	1	0.9	6.1
CCc1cc(=O)oc2c(C)c(O)c(CN(C)C)cc12	-7.5	3.7	1	1	26.3	-0.8
CCOc1cc2[nH]c(=O)n(CCC(=O)N3CCN(c4ccccc4OC)CC3)c(=O)c2cc1OCC	15.4	67.2*	0.8	0.3	8.8	20.2
Cc1nnc(SCC(=O)NCc2cccs2)n1-c1ccccc1	-6.6	25.7	0.5	0.7	-0.8	46.8
O=S(=O)(N/N=C/c1cn(Cc2ccccc2)c2ccccc12)c1ccccc1	29.3	87.1*	0.9	0.1	-1.6	14.0

Source: PubChem (several laboratories)
